# Data as given in PubChem BioAssay.
# “And” between values parts separate entries of the source, which are not always exact repeats. Equal entries are not always repeated. The source made the active and inactive calls.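 How the source made its calls, unless noted: active means thallium flux through the channel raised or lowered by more than 3 SD from vehicle-only wells, actives on both sides; inactive means the rest.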
# Legend:
# [1] = P. berghei load reduction in hepatocytes – cell-based, HepG2, luciferase luminescence, HepG2 viability, primary screen (AID 624349; in the data active means parasite load remaining mostly below about 12%, no sharp cut-off; inactive means mostly above about 10%;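 further: 100% = mean of DMSO negative control wells on the same plate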); settings: P. berghei liver stage in HepG2, luciferase luminescence, concentration not given here; parasite load remaining: stronger effect = lower value; viability: measured here: HepG2 viability without parasites
# [2] = signal quenchers or enhancers, Cy5 substrate/SSB – biochemical, NIH Clinical Collection, E. coli SSB, artefact control for HCV NS3 helicase inhibitor project (AID 743268; call rule not given here); settings: Cy5-oligo bound E. coli SSB, fluorescence interference
# [3] = tested on: Hepatitis C virus NS3 helicase; assay: blockers of NS3h binding to DNA – biochemical, fluorescence polarization, NIH Clinical Collection, primary screen (AID 743270; call rule not given here); settings: NS3 helicase binding to Cy5-dT15 DNA, stronger effect = higher value, concentration not given here
# [4] = molecular target: Single-stranded DNA-binding protein (Escherichia coli (strain K12)) (UniProt P0AGE0); assay: SSB-ssDNA binding inhibitors – biochemical, fluorescence polarization, NIH Clinical Collection, counter-screen for HCV NS3 helicase inhibitor project (AID 743271; in the data active means inhibition above about 28%); settings: E. coli SSB-DNA binding, stronger effect = higher value, concentration not given here
# [5] = compounds distorting NS3 helicase fluorescence signal – biochemical, NIH Clinical Collection, artefact control for HCV NS3 helicase inhibitor project (AID 743272; call rule not given here;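 further: HCV NS3 helicase with a Cy5 labelled single stranded DNA probe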); settings: fluorescence interference counterscreen, HCV NS3 helicase assay; stronger effect = lower value
# [6] = molecular target: 6-phosphogluconate dehydrogenase, decarboxylating (Homo sapiens) (UniProt P52209); assay: inhibition of human phosphogluconate dehydrogenase – biochemical, recombinant enzyme, NADPH absorbance, primary screen (AID 1159550;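 active means at least 20% inhibition of 6-phosphogluconate dehydrogenase activity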); settings: recombinant 6PGD, NADPH absorbance 341 nm; at 10 µM; stronger effect = higher value
# [7] = viability loss with induced miR-34 in A549 – imaging, A549 dox-inducible miR-34, nuclei and caspase counts, primary screen (AID 1347080;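 active means compounds whose cell count with miR-34 switched on is under 0.7 times the count with it off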); settings: A549 miR-34 inducible, Hoechst nuclei count, 48 h
# F380Y = assay: BK channel mutant inhibitors and activators – cell-based, U2OS BacMam, thallium flux, beta subunits, selectivity assay, profiling panel (AID 1259406); settings: U2OS BacMam BK variants, at 30 µM;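 further: initial slope of Thallos dye fluorescence rise after thallium is added; log ratio against the mean of 0.3% DMSO vehicle wells on the same plate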
# F380Y/beta1 = assay: as above; settings: U2OS BacMam BK variants, at 30 µM
# F380Y/beta2Delta = assay: as above; settings: U2OS BacMam BK variants, at 30 µM
# F380Y/beta4 = assay: as above; settings: U2OS BacMam BK variants, at 30 µM
# [8] = molecular target: Calcium-activated potassium channel subunit alpha-1 (Homo sapiens) + Leucine-rich repeat-containing protein 26 (Homo sapiens) (UniProt Q12791+Q2I0M4); assay: as above; settings: U2OS BacMam BK variants, F380Y/Slo1WT/gamma1, at 30 µM
# R275C = assay: as above; settings: U2OS BacMam BK variants, at 30 µM
# R275C/beta1 = assay: as above; settings: U2OS BacMam BK variants, at 30 µM
# R275C/beta2Delta = assay: as above; settings: U2OS BacMam BK variants, at 30 µM
# [9] = EMT-state selective cytotoxicity in co-culture – imaging, PC-3E GFP, TEM4-18 mCherry, primary screen (AID 1345086;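 active means compounds killing one labelled cell type while sparing the other, by normalised counts and ratio limits, not self-fluorescent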;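 on all read-outs here: cells exposed to compound for 72 h before imaging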;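 on red/green cell ratio (normalised): normalised mesenchymal count divided by normalised epithelial count so high means epithelial killing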); settings: PC-3E GFP / TEM4-18 mCherry co-culture, imaging cell counts, at 1 µM; for red/green cell ratio (normalised): actives lie on both sides, counts scaled to control wells, 1 = unselective
# [10] = modulation of C. elegans fzo-1 (AID 1259413; call rule not given here;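 further: fzo-1 mutant C. elegans worms in liquid wells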); settings: C. elegans fzo-1 modulator screen, mean read-out; stronger effect = higher value
# [11] = MELAS cybrid and Rieske KO viability enhancers – cell-based, MELAS cybrids, Rieske KO mouse fibroblasts, CellTiter-Glo, primary screen (AID 1508586;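 active means mean z-score across replicates of 1.96 or higher in either the MELAS or the Rieske mutant cell line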;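 further: z relative to plate mean and SD of compound and empty wells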); settings: low glucose
# [12] = molecular target: Mitogen-activated protein kinase 7 (Homo sapiens) (UniProt Q13164); assay: Gal4-ERK5 driven luciferase induction – cell-based, HTS, primary screen (AID 1508626;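 active means luciferase signal above three times the same-plate solvent-only control wells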;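 further: luciferase driven by Gal4-ERK5 fusion binding five Gal4 sites before minimal TATA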); settings: HeLa Gal4-ERK5 transactivation, 18 h, at 5 µM, stronger effect = higher value
# [13] = stronger effect = lower value, cell number ratio, induced over uninduced
# [14] = measured here: relative caspase fold change +Dox/-Dox
# [15] = measured here: total cells with miR-34 induction, stronger effect = lower value
# [16] = measured here: total cells without miR-34 induction
# [17] = measured here: epithelial PC-3E GFP cell survival
# [18] = measured here: mesenchymal TEM4-18 mCherry cell survival
# Sequence of 6-phosphogluconate dehydrogenase, decarboxylating (Homo sapiens) (P52209 whole entry, looked up): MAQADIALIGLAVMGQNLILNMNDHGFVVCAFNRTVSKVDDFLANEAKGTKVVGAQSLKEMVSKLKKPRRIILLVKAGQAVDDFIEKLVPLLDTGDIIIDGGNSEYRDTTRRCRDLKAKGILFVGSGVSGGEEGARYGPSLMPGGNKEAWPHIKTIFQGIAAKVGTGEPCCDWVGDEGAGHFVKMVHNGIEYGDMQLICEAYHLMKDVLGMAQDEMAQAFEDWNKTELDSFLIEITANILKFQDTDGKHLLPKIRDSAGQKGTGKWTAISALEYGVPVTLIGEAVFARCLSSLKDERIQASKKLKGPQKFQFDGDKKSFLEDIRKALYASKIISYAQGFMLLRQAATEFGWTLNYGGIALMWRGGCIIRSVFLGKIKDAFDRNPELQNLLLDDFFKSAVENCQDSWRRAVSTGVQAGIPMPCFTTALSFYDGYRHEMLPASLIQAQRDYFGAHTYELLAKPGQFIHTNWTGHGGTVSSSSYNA
# Sequence of Calcium-activated potassium channel subunit alpha-1 (Homo sapiens) + Leucine-rich repeat-containing protein 26 (Homo sapiens) (Q2I0M4 whole entry, looked up, one chain of several): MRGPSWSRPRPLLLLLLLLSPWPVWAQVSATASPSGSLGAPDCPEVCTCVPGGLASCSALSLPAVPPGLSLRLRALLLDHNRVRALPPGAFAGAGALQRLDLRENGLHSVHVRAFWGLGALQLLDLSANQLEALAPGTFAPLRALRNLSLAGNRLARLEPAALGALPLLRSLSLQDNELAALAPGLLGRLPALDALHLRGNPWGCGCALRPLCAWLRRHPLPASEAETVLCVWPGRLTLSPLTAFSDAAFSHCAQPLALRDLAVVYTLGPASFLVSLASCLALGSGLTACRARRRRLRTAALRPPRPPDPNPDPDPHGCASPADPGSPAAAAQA
# Sequence of Mitogen-activated protein kinase 7 (Homo sapiens) (Q13164 whole entry, looked up, the tested form may be a part): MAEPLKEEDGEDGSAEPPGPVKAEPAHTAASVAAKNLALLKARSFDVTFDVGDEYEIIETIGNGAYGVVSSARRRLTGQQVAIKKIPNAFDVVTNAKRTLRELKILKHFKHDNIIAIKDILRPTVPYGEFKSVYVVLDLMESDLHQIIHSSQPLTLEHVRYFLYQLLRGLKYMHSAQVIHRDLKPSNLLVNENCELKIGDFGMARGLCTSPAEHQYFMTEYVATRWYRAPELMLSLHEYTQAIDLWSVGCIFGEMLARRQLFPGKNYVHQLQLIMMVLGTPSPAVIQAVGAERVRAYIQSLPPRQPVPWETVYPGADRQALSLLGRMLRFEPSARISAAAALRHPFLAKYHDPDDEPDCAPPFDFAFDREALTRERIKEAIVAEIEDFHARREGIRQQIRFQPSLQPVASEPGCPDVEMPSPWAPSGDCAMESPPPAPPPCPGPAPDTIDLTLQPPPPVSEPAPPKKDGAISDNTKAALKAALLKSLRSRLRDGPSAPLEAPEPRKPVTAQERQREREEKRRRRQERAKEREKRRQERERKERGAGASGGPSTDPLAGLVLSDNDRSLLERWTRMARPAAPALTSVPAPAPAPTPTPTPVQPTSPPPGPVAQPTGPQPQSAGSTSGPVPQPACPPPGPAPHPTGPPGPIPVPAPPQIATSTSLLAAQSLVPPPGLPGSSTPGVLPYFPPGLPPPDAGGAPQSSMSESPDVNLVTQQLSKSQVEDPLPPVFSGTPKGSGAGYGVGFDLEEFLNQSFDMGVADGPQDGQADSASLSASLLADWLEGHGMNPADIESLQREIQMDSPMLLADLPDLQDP
smiles,measurement,setting,value
CON=C(C(=O)NC1C(=O)N2C(C(=O)O)=C(COC(C)=O)CSC12)c1csc(N)n1 (centres undefined),parasite load remaining,[1],73.2% (inactive)
same,viability,[1],130%
same,fluorescence ratio,[2],1.03 (inactive)
same,inhibition,[3],4.09% (inactive)
same,inhibition,[4],36.1% (active)
same,fluorescence ratio,[5],1.03 (inactive)
same,inhibition,[6],-1.56% (inactive)
same,fold change,[7]; [13],0.991 (inactive)
same,fold change,[7]; [14],2.86
same,cell count,[7]; [15],11400
same,cell count,[7]; [16],11500
same,log fold change Tl+ flux,F380Y,-0.0263 (inactive)
same,log fold change Tl+ flux,F380Y/beta1,-0.0319 (inactive)
same,log fold change Tl+ flux,F380Y/beta2Delta,0.0186 (inactive)
same,log fold change Tl+ flux,F380Y/beta4,0.0152 (inactive)
same,log fold change Tl+ flux,[8],-0.0048 (inactive)
same,log fold change Tl+ flux,R275C,0.0263 (inactive)
same,log fold change Tl+ flux,R275C/beta1,-0.0272 (inactive)
same,log fold change Tl+ flux,R275C/beta2Delta,-0.0298 (inactive)
Cc1cc(=O)oc2cc(O)cc(O)c12,inhibition,[6],3.6% (inactive)
same,red/green cell ratio (normalised),[9],0.8 (inactive)
same,normalised cell number,[9]; [17],1.18
same,normalised cell number,[9]; [18],0.94
C=C1C2=CC(=O)O[C@@H](c3ccoc3)[C@]2(C)CCC1[C@@]1(C)C=CC(=O)C(C)(C)[C@@H]1CC(=O)OC (some centres undefined),inhibition,[6],1.03% (inactive)
same,red/green cell ratio (normalised),[9],1.06 (inactive)
same,normalised cell number,[9]; [17],1.13
same,normalised cell number,[9]; [18],1.2
CN=C(N)NCCC[C@H](N)C(=O)O,parasite load remaining,[1],97.7% (inactive)
same,viability,[1],72.8%
same,fluorescence ratio,[2],0.99 (inactive)
same,inhibition,[3],-3.56% (inactive)
same,inhibition,[4],-2.41% (inactive)
same,fluorescence ratio,[5],0.93 (inactive)
same,inhibition,[6],3.01% (inactive) and 12.6% (inactive)
same,mean signal,[10],269 (inactive)
same,red/green cell ratio (normalised),[9],1.23 (inactive)
same,normalised cell number,[9]; [17],0.78
same,normalised cell number,[9]; [18],0.95
same,fold change,[7]; [13],0.994 (inactive) and 0.867 (inactive)
same,fold change,[7]; [14],0.824 and 0.665
same,cell count,[7]; [15],9540 and 7760
same,cell count,[7]; [16],9600 and 8960
O=C(O)CCC(=O)OCC(NC(=O)C(Cl)Cl)C(O)c1ccc([N+](=O)[O-])cc1 (centres undefined),inhibition,[6],1.37% (inactive)
same,red/green cell ratio (normalised),[9],1.01 (inactive)
same,normalised cell number,[9]; [17],1.15
same,normalised cell number,[9]; [18],1.16
CC1(C)S[C@@H]2[C@H](NC(=O)[C@H](N)c3ccc(O)cc3)C(=O)N2[C@H]1C(=O)O,parasite load remaining,[1],78% (inactive) and 120% (inactive) and 88.8% (inactive)
same,viability,[1],117% and 121% and 76%
same,fluorescence ratio,[2],1.01 (inactive)
same,inhibition,[3],-4.09% (inactive)
same,inhibition,[4],7.91% (inactive)
same,fluorescence ratio,[5],1 (inactive)
same,inhibition,[6],8.62% (inactive)
same,mean signal,[10],239 (inactive)
same,fold change,[7]; [13],0.943 (inactive) and 0.821 (inactive)
same,fold change,[7]; [14],1.29 and 1.62
same,cell count,[7]; [15],10300 and 8970
same,cell count,[7]; [16],10900
same,z-score,"[11]; MELAS cybrid survival, CellTiter-Glo 48 h, stronger effect = higher value",0.664 (inactive)
same,z-score,"[11]; Rieske KO mouse fibroblast survival, CellTiter-Glo 72 h",0.115
same,luciferase signal,[12],56 AU (inactive)
same,log fold change Tl+ flux,F380Y,-0.0516 (inactive)
same,log fold change Tl+ flux,F380Y/beta1,0.0448 (inactive)
same,log fold change Tl+ flux,F380Y/beta2Delta,-0.0816 (active)
same,log fold change Tl+ flux,F380Y/beta4,-0.0174 (inactive)
same,log fold change Tl+ flux,[8],0.0259 (inactive)
same,log fold change Tl+ flux,R275C,0.00882 (inactive)
same,log fold change Tl+ flux,R275C/beta1,0.0045 (inactive)
same,log fold change Tl+ flux,R275C/beta2Delta,-0.0233 (inactive)
